SMN2 splice enh – qHTS Assay for Enhancers of SMN2 Splice Variant Expression; Potency, µM (doses to about 46.1 µM), for inactives: at the highest dose activity change, positive = activation, hits mostly activators; 210,000 tested, 2.8% active; HEK293 SMN2-luciferase splicing reporter, luminescence, 30-36 h; also: % of control where 0% means no effect; nearly all actives have a fitted effect of over 55% in size
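qHTS luciferase splicing reporter: luminescence rises when SMN2 exon 7 is included in transfected HEK293 cells. Compound exposure lasted 30-36 h at 37C, with 4.5 mM final sodium butyrate as control, followed by a ONE-Glo read.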
ELG1 genotoxic – qHTS screen for small molecules that induce genotoxicity in human embryonic kidney (HEK293T) cells expressing luciferase-tagged ELG1. AID 504466, 2011. 330,000 tested, 1.3% active. Potency, µM (doses to about 46 µM), without a hit: at the highest dose activity change, positive = activation, hits mostly activators. HEK293T ELG1-luciferase reporter, luminescence, 16 h; also: % of control where 0% means no effect; nearly all actives have a fitted effect of over 60% in size
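Reporter readout depends on ELG1 protein level, which increases with genetic stress. After 16 hr compound exposure at 37 °C, luciferase activity was quantified using ONE-Glo.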
KinaseGlo FLuc – Counterscreen for Luciferase (Kinase-Glo TM) Inhibition. Luciferin 4-monooxygenase (Photuris pensylvanica), Q27757. Kinase-Glo luciferase, ATP luminescence, 8 min. Potency, µM (doses to about 38.3 µM), for the others: at the top dose activity change, negative = inhibition, usual class: inhibitors. 200,000 tested, 0.28% active; also: % is scaled to controls: 0 for no effect and ±100 for the full control effect; nearly all actives have a fitted effect of over 60% in size
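Recombinant Kinase-Glo luciferase, 10 uM ATP (linear range), luciferin; imidazole pH 7.2 / KCl / MgCl2 / Tween / BSA buffer; 8 min RT; luminescence.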
Rab9 promoter act – qHTS Assay for Rab9 Promoter Activators. Potency, µM (highest dose often 9.22 µM), for the others: top-dose activation, negative = inhibition, hits mostly activators. 320,000 tested, 2.8% active. Huh7 Rab9 promoter-luciferase reporter, luminescence, 24 h. AID 485297, 2010; also: % of control where 0% means no effect; nearly all actives have a fitted effect of over 60% in size
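Using Huh7 cells stably transfected with Rab9 promoter–luciferase, compounds were incubated 24 h at 37 °C, 5% CO2; luciferase luminescence was read 10 min after reagent addition.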
FLuc modulator – qHTS profiling assay for firefly luciferase inhibitor/activator using purifed enzyme and Km concentrations of substrates (counterscreen for miR-21 project); Luciferin 4-monooxygenase (Photinus pyralis), P08659; purified FLuc, Km substrates, luminescence inhibition; Potency, µM (top dose mostly 57.5 µM), for inactives: at the highest dose activity change, negative = inhibition, hits mostly inhibitors; 360,000 tested, 6.9% active;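 also: plate controls were vehicle for no effect and reference inhibitor for full effect; nearly all actives have a fitted effect of over 55% in size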
Target sequence (P08659 whole entry, looked up): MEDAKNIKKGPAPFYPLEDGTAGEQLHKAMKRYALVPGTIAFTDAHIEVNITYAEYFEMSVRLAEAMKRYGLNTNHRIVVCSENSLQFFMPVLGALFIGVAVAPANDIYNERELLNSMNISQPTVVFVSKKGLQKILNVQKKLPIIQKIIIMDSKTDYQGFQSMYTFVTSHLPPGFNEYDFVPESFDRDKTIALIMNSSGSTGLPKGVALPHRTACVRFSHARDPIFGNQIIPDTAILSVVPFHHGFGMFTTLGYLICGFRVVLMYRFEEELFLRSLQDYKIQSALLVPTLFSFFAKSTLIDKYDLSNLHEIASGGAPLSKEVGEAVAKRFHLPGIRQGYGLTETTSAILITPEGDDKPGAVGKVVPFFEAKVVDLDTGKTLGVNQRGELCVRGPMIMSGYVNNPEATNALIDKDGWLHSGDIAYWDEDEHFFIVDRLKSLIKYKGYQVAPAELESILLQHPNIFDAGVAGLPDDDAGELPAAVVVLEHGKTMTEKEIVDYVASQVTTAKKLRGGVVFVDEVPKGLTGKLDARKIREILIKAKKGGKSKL
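Purified P. pyralis luciferase, 10 nM final, with Km-level 10 uM D-luciferin and 10 uM ATP in 50 mM Tris acetate pH 7.5, 10 mM Mg acetate, 0.01% Tween-20, 0.05% BSA; 6-point qHTS titration about 60 µM downward; luminescence read.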
NPC1 promoter act – qHTS Assay for NPC1 Promoter Activators; Potency, µM (highest dose often 9.22 µM), for the others: at the highest dose activation, actives largely listed as activators; Huh7 NPC1 promoter luciferase reporter, 24 h; 320,000 tested, 2.4% active; also: % of control where 0% means no effect; nearly all actives have a fitted effect of over 60% in size
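Quantitative HTS used a cell-based reporter: Huh7 cells stably bearing the NPC1 promoter upstream of luciferase were treated with compounds for 24 h, and promoter activation was read as luminescence.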
Active calls of the source: *; ? = inconclusive; . = not tested or not shown. Hits are enriched below; roughly 7.5% of the tested compounds scored in any of these assays. Calls follow the shape of the dose curve; as a rule, active = well fitted curve in the direction sought with a large enough effect; inconclusive = small, poorly fitted or top-dose-only effect, or another doubt; inactive = no such curve, though single readings can be large; an effect the other way counts as inactive or inconclusive. Potency is read from the fitted curve at half-maximal effect.

SMILES | SMN2 splice enh | ELG1 genotoxic | KinaseGlo FLuc | Rab9 promoter act | FLuc modulator | NPC1 promoter act
COC(=O)C1CSC(C(=O)OC)N1C(=O)CN1CCN(c2ccccc2)CC1 (stereo not drawn) | 22% | -3% | 0% | -29% | 2% | -7%
CCOCCc1nnc(NC(=O)CS(=O)(=O)c2ccc(C)cc2)s1 | . | 2% | . | 6% | -2% | 0%
CC1=NN(c2ccc(Cl)cc2)C(=O)C1 | -6% | -5% | 7% | 8% | -2% | 0%
CCOc1ccc(C(=O)Nc2nc3ccccc3[nH]2)cc1OCC | -39% | -7% | -1% | 21% | ? | 9%
O=C(Nc1ccc2c(c1)OCO2)c1ccc[n+]([O-])c1 | -6% | 1% | -5% | 7% | 1% | -4%
COc1ccc(Nc2cc(C(=O)NCc3ccccc3)c3ccccc3n2)cc1 | 1% | . | . | . | -14% | .
CCOC(=O)c1ccc(NC(=S)NC(=O)c2nn(CC)cc2Br)cc1 | 12% | 2% | 0% | 2% | -3% | 10%
CCN1C(=O)c2ccc(C(=O)Nc3nccs3)cc2C1=O | 2% | 0% | 0% | -3% | ? | 0%
CCCN1C(=O)c2ccc(C(=O)Nc3cc(C)ccc3O)cc2C1=O | . | ? | . | ? | 3.4µM* | 2.2µM*
COc1ccccc1CN1CC(C(=O)N2CCCCO2)CCC1=O (stereo not drawn) | . | ? | . | ? | ? | 26%
Cc1cc(NC(=O)COC(=O)[C@H](Cc2c[nH]c3ccccc23)NC(=O)c2ccc(F)cc2)no1 | -1% | -2% | 3% | 7% | 17µM* | -2%
C/C(=N/NC(=O)c1cc(-c2ccc(Br)s2)[nH]n1)c1ccco1 | -10% | 4% | 0% | -8% | 24µM* | 1%
Cc1ccc(-c2[nH]c3c(c2-c2c(-n4cccc4)n(C)c(=O)[nH]c2=O)c(=O)[nH]c(=O)n3C)cc1 | . | . | . | . | -2% | .
CC(C)S(=O)(=O)c1csc(C(=O)Nc2ccc(F)cc2)c1N | . | 2.9µM* | . | 0.56µM* | 6µM* | 0.56µM*
Cc1cc2nc(-c3ccc(SCC(=O)Nc4ccc5c(c4)OCCO5)nc3)[nH]c2cc1C | ? | ? | 11µM* | 4µM* | 0.34µM* | 2.8µM*
Cc1cccc(NC(=O)c2ccccc2O)c1C | 11% | 2% | 2% | ? | 13µM* | ?
O=C(Nc1nccs1)c1ccc(Br)s1 | . | ? | . | 4µM* | 15µM* | ?
O=C(Nc1ccc2c(c1)C(=O)OC2)c1ccccc1Cl | . | 15% | . | 19% | -3% | 4%
Cc1noc(NS(=O)(=O)c2ccc(NC(=O)NC(C)(C(F)(F)F)C(F)(F)F)cc2)c1C | . | -3% | . | -2% | 0% | 2%
Cc1ccc(S(=O)(=O)N2CCN(C(=O)c3ccccc3OCc3c(C)noc3C)CC2)cc1 | . | 5% | . | 2% | 11% | -3%
O=C(Nc1nc2ccc(F)cc2s1)c1ccc(N2CCCC2=O)cc1 | . | 0.46µM* | . | 0.32µM* | -18% | 0.4µM*
CCC(=O)N1CCc2cc(S(=O)(=O)CCC(=O)N3CCN(c4ccc(F)cc4)CC3)ccc21 | . | -5% | . | 1% | -1% | 1%
COc1ccc(-c2nc3c4ccccc4n(CC(=O)N4CCN(c5ccc(F)cc5)CC4)c(=O)n3n2)cc1 | . | . | . | . | 0% | .
O=C1C=C(NNC(=O)c2ccccc2Br)CCC1 | ? | 3% | -2% | -5% | 3% | -3%
O=C(O)/C=C/C(=O)NCCc1ccccc1 | -3% | 0% | -1% | -1% | -4% | -2%
SMILES | SMN2 splice enh | ELG1 genotoxic | KinaseGlo FLuc | Rab9 promoter act | FLuc modulator | NPC1 promoter act
O=C(Nc1ccc(Cl)cc1)C1C2CCCCC21 (stereo not drawn) | . | ? | . | 4µM* | 4.8µM* | 4µM*
COc1ccc(N/C=C\C(=O)c2ccc3ccccc3c2)cc1 | . | 17% | . | 2.8µM* | ? | 2µM*
Cc1ccc(NC(=O)CSCc2ccco2)cc1 | 13µM* | ? | -2% | 4µM* | 15µM* | ?
C=CCn1c(-c2cccs2)nc2nc3ccccc3nc21 | 2.8µM* | ? | -6% | 30% | 19µM* | 29%
CCc1ccc(CNC(=O)C(CC)n2nc(C)c3c(C)n(-c4ccccc4)nc3c2=O)cc1 (stereo not drawn) | . | . | . | . | -17% | .
NC(=O)c1ccc(NC(=O)c2ccc3c(c2)OCO3)cc1 | 13µM* | 18µM* | -5% | 1.6µM* | 4.8µM* | 1.3µM*
COc1ccc(-c2nc(SCC(=O)NC3CCCCC3)n[nH]2)cc1 | . | -4% | . | -3% | 15µM* | -10%
CN(C)CCCNC(=O)c1cc2sc3ccccc3c2s1 | . | ? | 1% | 16% | -15% | 5%
CO[C@@]1(NC(=O)Cc2cccs2)C(=O)N2C(C(=O)O)=C(COC(N)=O)CSC21 (stereo partly drawn) | 4% | . | -7% | . | . | .
O=C(CSc1nnc(-c2cccs2)o1)OCc1ccccc1 | 7% | -3% | 2% | -1% | -3% | 0%
O=C(COc1ccccc1)N1CCN(C(=O)c2ccc([N+](=O)[O-])cc2)CC1 | . | ? | ? | 3.2µM* | 9.5µM* | 4µM*
O=C(Nc1ccc(F)cc1)Nc1nnc(-c2ccco2)s1 | 19% | 20% | -2% | 2.8µM* | -19% | ?
O=C(O)C1c2ccccc2C(=O)N(Cc2ccc(F)cc2)C1c1ccncc1 (stereo not drawn) | . | 1% | . | 0% | -2% | -1%
Cc1ccc(C)c(Nc2nnc(-c3ccc(C)c(S(=O)(=O)NCC4CCCO4)c3)c3ccccc23)c1 (stereo not drawn) | 0% | . | . | . | 2% | .
COc1cccc(-c2cc(C(=O)O)no2)c1 | -2% | -2% | 16% | -2% | ? | -1%
O=c1oc(-c2ccc(Br)cc2)nc2ccccc12 | . | ? | . | 3.2µM* | ? | 2.2µM*
CCOC(=O)CNC(=O)O[C@@H]1C(=O)c2cc(OC)ccc2O[C@H]1c1ccc(OC)c(Br)c1 | 11% | . | 3% | . | . | .
O=C(Nc1ccc2c(c1)OCCO2)c1ccc(Cl)cc1 | . | ? | . | 0.45µM* | 1.5µM* | 0.71µM*
CCCCN(C)c1ncnc2c1cnn2-c1cccc(Cl)c1 | . | . | . | . | 2.7µM* | .
COc1ccc(NC(=O)c2ccco2)c([N+](=O)[O-])c1 | 35µM* | ? | 0% | 2.5µM* | 21µM* | ?
O=C(Nc1ccccc1)Nc1ccc(Br)c(Cl)c1 | ? | -9% | 1% | 18% | 6.7µM* | ?
COc1ccccc1C(=O)Oc1ccc(C(C)(C)C)cc1 | -30% | 4% | -3% | 4% | 6µM* | -1%
CC(C)(C)c1ccc(-c2ncccc2O)cc1 | . | 10% | -11% | 18% | 13µM* | 22%
CCCCn1c(SCC2CCCCO2)nc2cc(S(N)(=O)=O)ccc21 (stereo not drawn) | -18% | -1% | -1% | 4% | -4% | 1%
